The values below come from PubChem BioAssay (Tox21).

Inconclusive results are not listed. The source made the active and inactive calls. Calls come from the whole dose curve; as a rule, active = well fitted activation curve with a large enough effect in the repeat runs; inconclusive = weak or mixed curves; inactive = flat fitted curve, though single readings scatter.
% is set by controls: 0 for no effect and ±100 for the full control effect.

This assay in a line: A CellTox Green Cytotoxicity Assay to monitor cytotoxicity in HEK293 cells - 40 hour (AID 1224871). Note: nearly all actives have a fitted effect of over 45% in size. As to conditions: CellTox Green fluorescence; series mostly up to 76.8 µM; cytotoxicity increase: at the top concentration. From the text:
National Center for Advancing Translational Sciences [NCATS]
NIH Chemical Genomics Center [NCGC]
U.S. Environmental Protection Agency [EPA]
National Institutes of Environmental Health Sciences [NIEHS]
National Toxicology Program [NTP]
Cell-based models are critical for drug discovery. Determining the natural cytotoxic effects resulting from test compounds is an essential research activity. A CellTox Green Cytotoxicity Assay to monitor cytotoxicity in real time of continues cell culture during 40 hours of the compound treatment was used to screen Tox21 10K library compounds in Hek293 cells. CellTox Green Cytotoxicity Assay is a nonlytic, homogeneous, biofluorescent method to measure cytotoxicity in cell culture after experimental manipulation. The assay system uses a proprietary asymmetric cyanine dye that is excluded from viable cells but preferentially stains the dead cell's DNA. […] Viable cells produce no appreciable increases in fluorescence. Therefore, the fluorescence signal produced by the binding interaction with dead cell DNA is proportional to cytotoxicity.
The mixture of Hek293 cell suspension and reagents were dispensed at 600cells/6 ul/well in 1536-well tissue culture treated black solid bottom plates using a Multidrop dispenser. After the assay plates were incubated at a 37 C/5% CO2 incubator for 5 hours, 23 nL of compounds dissolved in DMSO, positive and negative controls was transferred to the assay plate by a pintool work station. The plates were incubated at 37 C for 40 hours. The fluorescence intensity were measured at 0h, 8h, 16h, 24h, 32h and 40h time points using ViewLux plate reader during compound treatment.
`Cc1c(I)c(=O)n(-c2ccccc2)n1C`: the “cytotoxicity increase” value was 12.5% [at 35.3 µM] (inactive).
The value for `CC(CO)c1ccccc1` (stereo not given) was -9.49% (inactive); that for `CN(C)CCOCCO` was -9.03% (inactive); that for `O=C1CCCC(=O)O1` was -13.6% (inactive).
For `N[C@@H](CCC(=O)N[C@@H](CS)C(=O)NCC(=O)O)C(=O)O` the value was 2.27% [at 15.8 µM] (inactive).
The value for `CCN(C)C(=O)Oc1cccc([C@H](C)N(C)C)c1` was 4.86% [at 35.3 µM] (inactive); that for `CCCCCCCCSCC` was -2.78% (inactive).
In the case of `CCN1CCc2nc(N)oc2CC1`, the “cytotoxicity increase” value is -10.1% [at 35.3 µM] (inactive).
For `CO[C@@H]1[C@@H](OC(N)=O)[C@@H](O)[C@H](Oc2ccc3c(O)c(NC(=O)c4ccc(O)c(CC=C(C)C)c4)c(=O)oc3c2C)OC1(C)C` the value was -3.95% [at 35.3 µM] (inactive); for `C=C1CC/C=C(\C)CC[C@@H]2[C@@H]1CC2(C)C`, -2.13% (inactive); for `NCCS`, 9.51% [at 35.3 µM] (inactive).
For the molecule `CCOCCOCCOCC`, the “cytotoxicity increase” value is -7.13% (inactive).
The value for `CCCCCCOc1ccccc1C(N)=O` was 17.6% [at 35.3 µM] (inactive); that for `CC(C)(C)c1cc(CCC(=O)NN)cc(C(C)(C)C)c1O` was -1.82% (inactive); that for `CC(C)(C)c1n[nH]c(=S)n(N)c1=O` was -9.02% (inactive).
The value for `Cc1ccccc1OCC(O)CO` (stereo not given) was -3.54% [at 35.3 µM] (inactive); that for `CCCOC(=O)C(C)O` (stereo not given) was -12.5% (inactive); that for `C=C(C)C1CCC(C)(O)CC1` (stereo not given) was -9.09% (inactive).
For `CC(C)=O` the value was -12.9% (inactive); for `COc1cc(N)ccc1C`, -11.3% (inactive); for `CCOC(=O)c1ccc(OC(=O)CCCCCN=C(N)N)cc1`, -35% [at 35.3 µM] (inactive).
For `CCCCC(CC)COCCO` (stereo not given), the “cytotoxicity increase” value is 0.543% (inactive).
Turning to `C=C(C)C(=O)OCCN(CC)CC`, the “cytotoxicity increase” value is -14.5% (inactive).
Consider `O=C(Nc1ccc(Cl)c(Cl)c1)C1CC1`, for which the “cytotoxicity increase” value is 0.192% [at 35.3 µM] (inactive).
For `CCCOC(OCCC)OCCC`, the “cytotoxicity increase” value was -12.1% (inactive).
The value for `CCOC(=O)CC(=O)c1ccccc1` was -0.967% (inactive); that for `Nc1cccc(O)c1` was -4.45% (inactive); that for `C[C@H](N)[C@H](O)c1cccc(O)c1` was -9.12% [at 35.3 µM] (inactive).
As for `O=P(O)(O)OP(=O)(O)O`, the “cytotoxicity increase” value is -11.5% (inactive).
For the molecule `C[Si](C)(C)C`, the “cytotoxicity increase” value is -4.51% (inactive).
The value for `C=COCCOCCOCCOC=C` was 3.51% (inactive).
On to `COC(=O)CCc1ccc(OCC(O)CNC(C)C)cc1` (stereo not given), for which the “cytotoxicity increase” value was -8.81% [at 35.3 µM] (inactive).
Turning to `CC1(C)S[C@@H]2[C@H](N=CN3CCCCCC3)C(=O)N2[C@H]1C(=O)O`, the “cytotoxicity increase” value was -0.696% [at 35.3 µM] (inactive).
Turning to `CC(C)N(c1ccccc1)C(C)C`, the “cytotoxicity increase” value is -7.28% (inactive).
As for `NNc1nnc(NN)c2ccccc12`, the “cytotoxicity increase” value is -9.76% [at 35.3 µM] (inactive).
Turning to `c1ccc2nccnc2c1`, the “cytotoxicity increase” value is -6.37% (inactive).
Take `CCOc1cc(NC(C)=O)ccc1C(=O)OC`: the “cytotoxicity increase” value is 10.1% [at 35.3 µM] (inactive).
The value for `Cc1ccc2c(c1)OCC(=O)CO2` was -6.25% (inactive).
With `CCOC(=O)/C=C/c1ccccc1`, the “cytotoxicity increase” value was 24.3% (inactive).
On to `CCCCOCCOC(=O)COc1nc(Cl)c(Cl)cc1Cl`, for which the “cytotoxicity increase” value is 11.1% (inactive).
